# Bioassay records as filed in PubChem BioAssay.
# The list is not random: actives were taken first. Their share in the collection is about 5.7%.
# AHR act = AHR activators, primary screen, cell-based, luminescence, luciferase reporter, human. Aryl hydrocarbon receptor (Homo sapiens), P35869. AHR-responsive luciferase reporter cells. activation, % at 5 µM. 320,000 compounds, 2.5% hits. AID 2796, 2010; in the data active = activation above about 47%;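 also: 0% = vehicle wells and 100% = reference agonist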
# hcDAF12 agonist = H. contortus DAF-12 nuclear receptor activators, primary screen, cell-based, luminescence, HEK293, lit1-tk-luc reporter; HEK293 hcDAF-12 lit1-tk-luc reporter; 0% DMSO, 100% Δ7-dafachronic acid; 370,000 compounds, 1.4% hits; activation, % at 6.8 µM;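 active = activation above the mean of all tested compounds plus 3 SD, cut at about 5.5% in these data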;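 also: 100% = response to 3 µM Δ7-dafachronic acid high control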
# ssDAF12 agonist = S. stercoralis DAF-12 nuclear receptor activators, primary screen, cell-based, luminescence, HEK293, GRIP1 co-expression, lit1-tk-luc; 370,000 compounds, 1% hits; Nuclear hormone receptor DAF-12 (Strongyloides stercoralis); activation, % at 6.8 µM; HEK293 ssDAF-12/GRIP1 lit1-tk-luc reporter; % of 3 µM dafachronic acid response;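 active = activation above the mean over all tested compounds plus 3 SD, cut at about 0.9% in these data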;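 also: 0% = DMSO-only wells and 100% = 3 µM delta7-dafachronic acid wells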
# hgDAF-12 ag = H. glycines DAF-12 receptor agonists, primary screen, cell-based, luminescence, HEK293, GAL4 fusion, UAS-luciferase; AID 687014, 2013; HEK293 GAL4-hgDAF12 UAS-luciferase reporter, agonist luminescence; normalized to butyrate control; Nuclear hormone receptor DAF-12 (Heterodera glycines), GAL4 fusion; activation, % at 6.8 µM; 370,000 compounds, 1.8% hits;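 active = activation above a cutoff set at the mean of all screened compounds plus 3 SD, cut at about 10% in these data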;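 also: 0% = DMSO wells and 100% = sodium butyrate wells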
# DAX1 inh-1 = DAX1 (NR0B1) inhibitors, primary screen, cell-based, HEK293, Gal4-DAX1, luciferase luminescence | HEK293 Gal4-DAX1 luciferase reporter | inhibition, % at 6.75 µM | 340,000 compounds, 0.99% hits;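 active = inhibition above the mean over all tested compounds plus 3 SD, cut at about 4.2% in these data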;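 also: 0% = DAX1-transfected cells with DMSO and 100% = empty-vector control cells with DMSO; inhibition shows as a rise in luminescence from relieved DAX1 repression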
# DAX1 inh-2 = DAX1 (NR0B1) inhibitors on StAR promoter, primary screen, cell-based, luminescence, SF-1 (NR5A1), full-length DAX-1; HEK293T StAR-luciferase reporter, SF-1/DAX-1 repression relief; inhibition, % at 6.8 µM; 370,000 compounds, 1.1% hits; AID 652010, 2013;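 active = inhibition above the mean over all tested compounds plus 3 SD, cut at about 3.6% in these data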;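 also: 0% = DAX-1 cells with DMSO and 100% = cells lacking DAX-1 with DMSO; higher inhibition means more luminescence from relief of DAX-1 repression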
# DAX1 conf = DAX1 (NR0B1) inhibitors relieving SF-1 repression, confirmation, cell-based, luminescence, HEK293T, full-length DAX-1, SF-1 activated StAR promoter. inhibition, % at 6.8 µM. 2,400 compounds, 87% hits. shares compounds with DAX1 inh-2. HEK293T StAR-promoter luciferase reporter, SF-1/DAX-1 repression;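 active = inhibition above the average of every tested compound plus 3 SD, cut at about 3.8% in these data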;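 also: 0% = DAX-1 cells with DMSO and 100% = no DAX-1 control cells with DMSO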
# Target sequence (P51843 whole entry, looked up): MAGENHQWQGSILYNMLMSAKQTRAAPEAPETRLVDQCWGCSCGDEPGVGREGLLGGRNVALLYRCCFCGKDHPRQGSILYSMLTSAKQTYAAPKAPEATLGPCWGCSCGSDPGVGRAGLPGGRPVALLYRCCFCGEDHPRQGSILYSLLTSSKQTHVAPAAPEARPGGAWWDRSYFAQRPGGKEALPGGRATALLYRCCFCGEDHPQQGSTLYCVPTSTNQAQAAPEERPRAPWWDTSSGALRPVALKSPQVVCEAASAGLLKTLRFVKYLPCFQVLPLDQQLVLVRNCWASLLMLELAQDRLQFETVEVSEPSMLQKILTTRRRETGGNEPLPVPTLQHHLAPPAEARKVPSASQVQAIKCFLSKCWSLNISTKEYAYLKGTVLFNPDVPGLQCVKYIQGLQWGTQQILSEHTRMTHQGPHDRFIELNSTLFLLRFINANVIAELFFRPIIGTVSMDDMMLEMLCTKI
# SF1 AF2mut Luc = StAR reporter signal changes without DAX1, counter-screen for DAX1 inhibitor project, cell-based, luminescence, AF-2 mutant SF-1, transactivation. shares compounds with DAX1 inh-2. HEK293 StAR-luciferase, SF-1 AF2 mutant. inhibition, % at 6.8 µM. 2,400 compounds, 78% hits. AID 652136, 2013;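 active = inhibition above the mean of all tested compounds plus 3 SD, cut at about 3% in these data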;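 also: 0% = DAX-1 transfected cells with DMSO and 100% = cells without DAX-1 with DMSO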
# LXRb hcDAF ctr = LXR agonists, Gal4 luciferase reporter, confirmation, counter-screen for hcDAF-12 agonist project, cell-based, luminescence, HEK293, H. contortus campaign; 3,400 tested, under 10 active; HEK293 Gal4-LXR tk-luc reporter, 24 h; normalized: DMSO 0%, positive control 100%; activation, % at 6.8 µM; shares compounds with hcDAF12 agonist;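 active = mean percent activation of the reporter above a cutoff set as the average over tested compounds plus their standard deviation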
# hcDAF12 conf = H. contortus DAF-12 receptor agonists, confirmation, cell-based, luminescence, HEK293, lit1-tk-luc, triplicate; shares compounds with hcDAF12 agonist; 3,400 compounds, 61% hits; activation, % at 6.8 µM; HEK293 hcDAF-12 lit1-tk-luc reporter; % of Δ7-dafachronic acid response;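 active = mean activation across triplicate tests above the threshold derived from the earlier primary screen, cut at about 5.5% in these data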;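 also: 0% = DMSO only wells and 100% = 3 µM Δ7-dafachronic acid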
# hgDAF12 ag = H. glycines DAF-12 receptor agonists, confirmation, cell-based, luminescence, HEK293, GAL4-LBD fusion | shares compounds with hgDAF-12 ag | HEK293 GAL4-hgDAF12 luciferase reporter, agonist mode; percent of butyrate response | activation, % at 6.8 µM | 3,300 compounds, 80% hits | AID 743050, 2013;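 active = mean activation over triplicate wells above the hit cutoff derived from the earlier primary screen, cut at about 11% in these data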;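 also: 0% = DMSO low control and 100% = 2 mM sodium butyrate high control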
# LXRb DAF12 ctr = LXR agonists, Gal4 luciferase reporter, confirmation, counter-screen for hgDAF-12 agonist project, cell-based, luminescence, HEK293, H. glycines campaign; 24 h; AID 743051, 2013; shares compounds with hgDAF-12 ag; 3,300 tested, under 10 active; activation, % at 6.8 µM;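 active = mean activation of the triplicate above a set limit carried over from the primary screen, none filed active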
# Starred values were filed as active, the others as inactive; nt = not tested or not shown.
SMILES,AHR act,hcDAF12 agonist,ssDAF12 agonist,hgDAF-12 ag,DAX1 inh-1,DAX1 inh-2,DAX1 conf,SF1 AF2mut Luc,LXRb hcDAF ctr,hcDAF12 conf,hgDAF12 ag,LXRb DAF12 ctr
CCCCCCCCN1C(=O)[C@@H](CC(=O)NCc2ccc(OC)c(OC)c2)C[C@@]2(C(=O)OC)C1=C[C@H](C(C)(C)C)O[C@@H]2C,nt,-0.6,-1.3,0.2,nt,0.1,nt,nt,nt,nt,nt,nt
Cc1ccc2nc(-c3ccc(NC(=O)CN4C(=O)c5ccccc5C4=O)cc3)sc2c1,7.6,14.2*,2.2*,19.3*,2.2,5.4*,14.6*,7.4*,0.9,8.3*,16.3*,0.8
Cc1ccc(C(=O)Nc2nnc(C)s2)o1,2.4,-0.7,-0.7,4.5,1.0,1.1,nt,nt,nt,nt,nt,nt
CC(O)CNc1nc2sc3c(c2c(=O)n1Cc1ccco1)CCCCC3 (stereo not drawn),8.2,0.8,-0.4,2.2,1.0,-0.4,nt,nt,nt,nt,nt,nt
Cc1ccc2nc(-c3ccc(NC(=O)CSc4nc(N)cc(=O)[nH]4)cc3)sc2c1,6.8,2.8,-0.1,25.4*,4.5*,4.8*,7.3*,4.0*,nt,nt,18.3*,1.1
Cc1ccc(C(=O)Nc2ccc3nccnc3c2)cc1,-13.1,9.0*,0.6,13.4*,-2.1,5.3*,16.6*,8.3*,1.8,7.7*,16.1*,1.3
CC(=O)N(c1ccccc1)c1nnc(-c2cnc(C)cn2)s1,-0.7,5.5,-0.4,14.1*,2.5,8.4*,9.5*,9.2*,nt,nt,10.8*,0.5
CN1OC[C@@H]2CN[C@H](c3ccc(-n4ccnc4)cc3)C[C@@H]21,nt,-1.9,-0.8,-1.6,nt,-0.6,nt,nt,nt,nt,nt,nt
Brc1cc(Cc2nnc(-c3ccccc3)o2)c(Br)s1,42.3,1.2,-1.4,2.6,1.5,-0.2,nt,nt,nt,nt,nt,nt
O=C(Nc1ccc(F)cc1)/C(Cl)=C/c1ccccc1,6.9,5.4,2.2*,24.6*,9.9*,4.6*,13.2*,10.0*,nt,nt,20.0*,1.0
COc1cc(OC)cc(C(=O)NCC(=O)OCc2nc3ccccc3s2)c1,21.8,11.2*,1.8*,13.6*,6.9*,4.8*,12.7*,7.4*,0.7,11.5*,13.5*,0.5
